The values that follow come from PubChem BioAssay AID651813 (National Center for Advancing Translational Sciences (NCATS), 2012).

In all, about 2,100 compounds went through this assay and about 1,100 (52%) were called active. About 27% were inconclusive and are not listed. The set was probably picked from earlier hits. This is one part of the list. Values without a mark were called inactive. Calls come from the whole dose curve; as a rule, active = well fitted inhibition curve with a large enough effect; inconclusive = small, poorly fitted or top-dose-only effect; inactive = no such curve, though single readings can be large or run the other way.
Potency is the fitted concentration of half-maximal effect.

The target of this assay is DNA dC->dU-editing enzyme APOBEC-3G (Homo sapiens) (UniProt Q9HC16). Description: qHTS for inhibitors of Vif-A3G interactions: Cherry picks counterscreen.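 For max response: max response given as percent of control signal.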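 Note: hits raise yellow fluorescence by blocking Vif-driven A3G-eYFP degradation; nearly all actives have a fitted effect of over 70% in size.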 To be noted: HeLa A3G-eYFP + Vif (tagged APOBEC3G with the HIV-1 protein that degrades it), eYFP fluorescence, 24 h. In outline: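 HeLa cells stably expressing A3G-eYFP and Vif were treated for 24 h at 37 deg C with compounds at several concentrations; yellow fluorescence (Ex 488 nm, Em 500-530 nm) read by Acumen Explorer, MG132 as positive control.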
DNA dC->dU-editing enzyme APOBEC-3G (Homo sapiens), sequence (Q9HC16 whole entry, looked up): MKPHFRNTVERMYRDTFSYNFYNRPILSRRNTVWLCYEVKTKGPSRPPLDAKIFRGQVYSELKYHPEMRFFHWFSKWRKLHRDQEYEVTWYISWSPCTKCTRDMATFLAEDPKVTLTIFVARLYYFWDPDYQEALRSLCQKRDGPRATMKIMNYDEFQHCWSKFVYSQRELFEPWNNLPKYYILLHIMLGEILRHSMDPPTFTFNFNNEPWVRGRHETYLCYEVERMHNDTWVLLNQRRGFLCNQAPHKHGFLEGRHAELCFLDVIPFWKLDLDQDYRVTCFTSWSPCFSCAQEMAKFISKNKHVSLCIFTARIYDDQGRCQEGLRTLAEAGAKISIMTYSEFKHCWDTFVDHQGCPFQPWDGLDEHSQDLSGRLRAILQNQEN
For orientation: qHTS replaces the single test concentration by a dilution series.
Regarding `C[C@H](O)[C@@H]1CN2CCc3c([nH]c4ccccc34)[C@@H]2C[C@@H]1N(C)C(=O)c1ccco1`, the Potency was 12.5 µM (active). Same read-out and setting: next, `O=C(NC1CCCCC1)c1cccc2c1C(=O)c1ccc(N3CCC(Cc4ccccc4)CC3)cc1S2(=O)=O`: 15.8 µM (active). With `CCOC(=O)c1cnc(-n2nc(C)cc2C)nc1NNc1cc(C)nc(-c2ccccc2)n1`, the max response is 14.5%. In the case of `CC(C)CN(CC(C)C)c1ccc(/C=C/c2ccnc3ccccc23)cc1`, the Potency was 16.4 µM (active). For the molecule `NC(=S)N/N=C/c1cccc(O)c1O`, the max response is 3.32%.

Take `c1cncc(-c2nc(NCc3cccs3)c3ccccc3n2)c1`: the max response was -5.92%.

Regarding `Cc1ccc(Cn2c(SCc3ccc(C(=O)NC4CCCC4)cc3)nc3ccncc32)cc1`, the max response was -1.29%. Regarding `CCCN(CCC)c1ccc(/C=C/c2ccnc3ccccc23)cc1`, the Potency is 14.6 µM (active). As to `COc1cccc(OCc2nc3ncc(Br)cc3[nH]2)c1`, the Potency was 3.14 µM (active). As to `Cn1c(=S)c2[nH]c(SCCN3CCCC3)nc2n(C)c1=O`, the max response is 14.3%. As for `Nc1cccc(CCc2nc3cc4ccccc4cc3[nH]2)c1`, the Potency was 4.98 µM (active). On the same count and under the same terms, next, `CCOC(=O)/C(C#N)=C\C=C1C=CN(C)C=C1`: 2.31 µM (active); `CC(C)NC(=S)N/N=C/c1sc(N2CCCCC2)nc1-c1cccs1`: 20.6 µM (active).

Consider `Cc1cccn2c(=O)c3cc(C#N)c(=NC(=O)c4cccs4)n(CCCOC(C)C)c3nc12`, for which the max response was -8.85%. Take `CC(=O)c1cc2c(cc1NS(=O)(=O)c1ccc(C)cc1)OCCO2`: the Potency is 12.5 µM (active). Turning to `CC(=Nc1ccccc1)C1=C(O)C(Cc2ccccc2)NC1=O` (configuration not stated), the Potency was 0.396 µM (active). On the same count and under the same terms, the result for `COc1ccc(-c2[nH]ncc2N=Nc2ccccc2)cc1` reads 8.86 µM (active); that for `COc1ccc2[nH]c(C(=O)N/N=C/c3ccc(OC)c(O)c3)cc2c1`, 4.44 µM (active); that for `CCCn1c(SCC(=O)Nc2ccccc2OC)nnc1-c1ccco1`, 17.7 µM (active). On to `N#C/C(=C\c1ccc(C(=O)O)cc1)c1nc2sc3c(c2c(=O)[nH]1)CCCC3`, for which the max response is -29.5%.

In the case of `C=CCNC(=S)N/N=C(\C)c1ccc(OC)cc1`, the max response was -1.31%. Turning to `CCSC1=NSC2=NC(=O)/C(=C\c3coc4ccccc4c3=O)C(=N)N12`, the Potency was 16.4 µM (active). As to `N#CCSc1ccccc1NC(=O)CN1C(=O)C2CC=CCC2C1=O` (configuration not stated), the Potency is 11.2 µM (active). The same measure, in the same setting: next, `CCCCCCc1cc2cc(-c3nnc(-c4ccccc4OC)o3)c(=O)oc2cc1O`: 7.04 µM (active).

`NNC(=S)Nc1c(F)cc(F)cc1Br`: the max response was -0.636%.

With `CCN(CC)c1ccc2cc(-c3nc(-c4ccc(Cl)cc4Cl)cs3)c(=O)oc2c1`, the max response was 34.3%. In the case of `CCCCN1C(=O)/C(=C/C=C2\Oc3ccccc3N2CC)SC1=S`, the max response was 51.7%. Turning to `O=C1c2cccc3c([N+](=O)[O-])ccc(c23)C(=O)N1c1ccccn1`, the max response was 54.4%. As to `Cn1c(=O)c2cc(NC(=O)NCc3ccccc3)ccc2n1C/C=C/c1ccccc1`, the Potency is 15.8 µM (active).

In the case of `CC(=O)c1cccc(-c2ccnc3c2CC(C(=O)NCc2ccc(F)c(F)c2)O3)c1` (configuration not stated), the Potency was 2.8 µM (active). Still for that read-out and setting: the result for `CCOc1ccccc1C(=O)Nc1ccsc1C(=O)OC` reads 2.5 µM (active). On the same count and under the same terms, next, `COc1cccc(-c2ccc3c(N)c(C(=O)c4ccc(Br)cc4)sc3n2)c1`: 20.6 µM (active). Same read-out and setting: the result for `Cc1coc(NC(=O)CSc2nc(-c3ccncc3)cc(C(F)(F)F)c2C#N)n1` reads 16.4 µM (active); that for `Cc1cccc(N2CCN(C(=O)c3ccncc3)CC2)c1C`, 12.5 µM (active). Turning to `Cc1ccc2nc(C)c(C(=O)NN=C3CCCCCC3)n2c1`, the max response is -10.3%.

`N#C/C(=C/c1ccc(N2CCCCC2)o1)c1cccc(F)c1`: the Potency was 5.17 µM (active). For the molecule `CCOc1ccc(C(C)=O)cc1COc1cccnc1[N+](=O)[O-]`, the Potency was 12.5 µM (active).

`Cc1cc(C)cc(NC2=NC3(CCCCC3)N=C(N)N2)c1`: the Potency is 19.8 µM (active). On the same count and under the same terms, the result for `COc1cc(C(=O)N2CC(=O)Nc3ccccc32)cc(OC)c1OC` reads 17.7 µM (active). As for `O=C(NC(=S)Nc1ccccc1N1CCCCC1)c1ccccc1`, the max response is 8.17%. Regarding `CCOC(=O)c1cc(-c2ccccc2)sc1NC(=S)Nc1cc(C)ccn1`, the Potency is 18.4 µM (active). Still for that read-out and setting: the result for `CCCC(=O)Nc1nc2ccc(NC(=O)c3ccccc3F)cc2s1` reads 15.8 µM (active); that for `N#CC1=C(N)Oc2c(sc3ccccc23)C1c1ccco1` (configuration not stated), 12.5 µM (active). The same measure, in the same setting: next, `COc1ccc(NC(=O)C2Cc3c(-c4cccc(NC(C)=O)c4)ccnc3O2)cn1` (configuration not stated): 14 µM (active). `Cc1noc(C)c1COc1ccc(C(=O)NNC(=O)c2ccccc2)cc1`: the Potency was 5.59 µM (active). Consider `COc1ccc(N=Cc2oc3ccc4ccccc4c3c2O)cc1`, for which the Potency is 18.4 µM (active). In the case of `CCOc1ccccc1NC(=O)Cn1nnc(C(=O)NCc2cccs2)c1N`, the Potency was 0.651 µM (active). Still for that read-out and setting: next, `COc1ccccc1N1CCN(C(=O)c2ccc3ncsc3c2)CC1`: 17.7 µM (active); `CCC(=O)Nc1ccccc1-c1nc2ccccc2n(C(C)C(=O)Nc2ccc(OC)cc2)c1=O` (configuration not stated): 8.2 µM (active). On to `C=CCN1C(=O)/C(=C2/Sc3ccc(OC)cc3N2CC)SC1=S`, for which the Potency was 11.6 µM (active). Turning to `Cc1cc(C)c(S(=O)(=O)Oc2ccccc2[N+](=O)[O-])c(C)c1`, the Potency was 3.53 µM (active). Still for that read-out and setting: next, `COc1cc(C2C(C#N)=C(N)Oc3cc(O)ccc32)cc2c1OCO2` (configuration not stated): 11.2 µM (active).

As for `COCCCNC(=S)N/N=C/c1ccc(OC)cc1`, the max response was -8.47%. As to `CCN(CC)C(=O)c1ccc(/C=C/c2c[nH]c3ccccc23)[n+](C)c1`, the Potency is 20.6 µM (active). On to `COc1ccc(/C=N/NC(=O)c2ccccc2Cl)cc1CSc1nc2ccccc2s1`, for which the Potency is 3.14 µM (active). Turning to `N#Cc1c(-c2ccc(F)cc2)c(-c2ccc(F)cc2)nn(CCO)c1=O`, the Potency was 7.04 µM (active). Same read-out and setting: next, `COc1ccc(C(=O)Nc2sc3c(c2C#N)CCN(C(C)=O)C3)cc1`: 12.5 µM (active). The same measure, in the same setting: the result for `Cc1cc2nc3s/c(=C/c4ccc(-c5ccccc5C(=O)O)o4)c(=O)n3c2cc1C` reads 23.1 µM (active).

As to `COc1ccc(Nc2nc3cc(C)ccc3cc2C#N)cc1`, the Potency is 18.4 µM (active). In the case of `COc1ccc(/C=C/C=C2\NC(=S)NC2=O)cc1`, the max response is -11.7%. Take `COc1cc(/C=C2\SC(=Nc3cccnc3)NC2=O)cc(OC)c1OC`: the max response was -29.3%. The same measure, in the same setting: next, `CCOC(=O)c1ccc(NC(=S)Nc2cccc(C)n2)cc1`: -9.19%. `CCSc1ncc(Cl)c(C(=O)N2CCN(c3ccccc3OC)CC2)n1`: the Potency is 4.61 µM (active). On the same count and under the same terms, the result for `COc1ccc(COc2cc(-c3cccc(OC)c3)nc3ccc(NC(=O)C(C)C)cc23)cc1` reads 4.98 µM (active). Turning to `CC1CC(=O)C2=C(C1)OC(N)=C(C#N)C2c1coc2ccccc2c1=O` (configuration not stated), the max response is -19.2%. In the case of `COc1ccc(CN(C(C)=O)c2cccc(C)c2C)cc1`, the Potency was 17.7 µM (active).

As to `O=C(C(=O)N1CCN(c2ccccc2Cl)CC1)c1c[nH]c2ccccc12`, the max response was -13.1%.

For the molecule `Cc1ccnc(N/C=C(\C#N)c2nc(-c3cccc(Br)c3)cs2)c1`, the Potency was 11.2 µM (active). Still for that read-out and setting: next, `COc1cc(/C=C2/SC(=Nc3ccc(O)cc3)NC2=O)ccc1O`: 14.6 µM (active); `Nc1c(C(=O)c2ccc(Cl)cc2)sc2nc3c(cc12)CCC3`: 16.4 µM (active). The same measure, in the same setting: next, `CC1=Nc2ccc(C)cc2/C1=C/c1c(N)n2oc(C)cc2nc1=O`: 16.4 µM (active). As to `C=CCn1c(SCc2c(C)noc2C)nc2cc(C(=O)O)ccc2c1=O`, the Potency was 17.7 µM (active). Take `COc1ccc(C(=O)Nc2cc(C(C)=O)c(/C=C/N(C)C)oc2=O)cc1`: the Potency was 9.94 µM (active). As for `COc1cc(C(=O)Nc2ccc3c(c2)ncn3C)cc(OC)c1OC`, the Potency is 7.04 µM (active). For the molecule `N#CC(=Cc1ccccn1)c1nc(-c2ccc(Cl)cc2)cs1`, the Potency is 6.27 µM (active).

As for `O=C(NCc1cc(C(F)(F)F)ccc1Cl)c1cccc2c1C(=O)c1ccc(N3CCC(Cc4ccccc4)CC3)cc1S2(=O)=O`, the Potency was 14 µM (active).

As for `O=C(NC1C/C(=N/O)c2cc3c(cc21)OCO3)C(F)(F)F` (configuration not stated), the max response was -1.11%. For `C/C(=N\Nc1nccnc1Cl)c1ccc(Cl)c(Cl)c1`, the max response is -0.872%. Same read-out and setting: the result for `CCCN1C(=O)C(Cc2nc3ccccc3c(=O)n2CC)c2cc(Br)ccc21` (configuration not stated) reads 11.6%.

For the molecule `O=[N+]([O-])c1ccc(N=Nc2ccc(O)c3ccccc23)cc1`, the Potency was 11.2 µM (active). On to `Cc1ccc(NC(=S)N=Nc2c(O)n(C)c3ccc(S(=O)(=O)N4CCOCC4)cc23)cc1`, for which the max response was 0.754%.

Turning to `Cn1cccc1/C=C1\CC(C(C)(C)C)C/C(=C\c2cccn2C)C1=O` (configuration not stated), the Potency is 8.2 µM (active). On the same count and under the same terms, the result for `COCCN1C(=O)/C(=C/c2ccc(N3CCCC3)cc2)SC1=S` reads 7.31 µM (active); that for `CCOC(=O)CSC1=C(C#N)C(c2ccc(C)s2)CC(=O)N1` (configuration not stated), 1.77 µM (active). As to `Cc1ccc(NC(=O)CSc2n[nH]c(-c3ccccn3)n2)cc1`, the max response is -4.16%.

Consider `Cc1c(NC(=O)c2csc3c2CCCC3)c(=O)n(-c2ccccc2)n1C`, for which the max response is -8.09%. As to `O=C(NCCN1C(=O)S/C(=C\c2ccc(OC(F)F)cc2)C1=O)c1cnccn1`, the Potency was 12.5 µM (active). Consider `CCOc1ccc(N(C)c2ccc(/C=C3/SC(=S)NC3=O)cc2)cc1`, for which the Potency is 15.8 µM (active). The same measure, in the same setting: next, `COc1ccccc1N=C(C)C1=C(O)CC(c2ccccc2)CC1=O` (configuration not stated): 0.559 µM (active); `CC(C)N1CCc2c(sc(NC(=O)c3cc4cc([N+](=O)[O-])ccc4s3)c2C(N)=O)C1`: 23.1 µM (active).

Take `O=Cc1s/c(=N\S(=O)(=O)c2ccccc2)n(CCCCl)c1Cl`: the Potency was 8.2 µM (active).

For `CN(C)c1ccc(/C=N/NC(=O)c2ccccc2Cl)cc1`, the Potency is 4.98 µM (active).
